HT1080 IDH1KD tx: HT-1080 IDH1 knockdown cell toxicity (counter line) | Potency, µM (series often up to 46.1 µM), inactives show top-dose activity, negative = toxicity, actives largely listed as cytotoxic | HT-1080 IDH1 knockdown viability, ATP luminescence, 48 h | actives 2% (n = 360,000);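 note: potency is the fitted concentration of half-maximal effect; 0% = DMSO wells and -100% = cell-free medium wells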
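In this qHTS, HT-1080 cells depleted of IDH1 are exposed for 48 h at 37 °C to compound titrations. Toxicity is scored from CellTiter-Glo luminescence, with DMSO as full viability and medium alone as none.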
HT1080NT lethal: kills 2HG-producing HT-1080-NT fibrosarcoma cells. actives 1.6% (n = 360,000). Potency, µM (top dose mostly 46.1 µM), for inactives: top-dose activity, negative = less viability, usual class: cytotoxic. HT-1080-NT fibrosarcoma viability, CellTiter-Glo ATP luminescence, 48 h;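 note: NT is the 2HG producing partner of a matched IDH1 knockdown line; potency is the fitted concentration of half-maximal effect; 0% = DMSO-treated cells and -100% = media-only wells without cells; nearly all actives have a fitted effect of over 55% in size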
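A 48-hour cytotoxicity screen used HT-1080-NT cells plated 2 hours before compound delivery. ATP-based CellTiter-Glo luminescence measured viability, normalized to DMSO and no-cell controls.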
IL1B secr inh: inhibitors of inflammasome signaling (IL-1 beta secretion) | THP-1 LPS/ATP IL-1B secretion, AlphaLISA, 16 h; hits give low values | activity change, % at 57.5 µM | actives 4.7% (n = 360,000) | AID 743279; in the data active = activity change below about -50%; inconclusive = mostly about -30% to -49%
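THP-1 cells pretreated 1 hr with compounds (up to 57.5 uM final), then stimulated with LPS (250 ng/mL final) plus ATP (1.25 mM final); secreted IL-1B measured by AlphaLISA after 16 hr, decreased signal indicating inhibition.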
DT40 TDP1 no CPT: qHTS for Inhibitors of human tyrosyl-DNA phosphodiesterase 1 (TDP1): qHTS in cells in absence of CPT; DT40 Tdp1-/- hTDP1 cells, no CPT, ATP luminescence, 48 h; Potency, µM (highest dose often 46.2 µM), for inactives: at the highest dose activity change, negative = growth inhibition, most hits filed as inhibitors; actives 15% (n = 420,000); note: potency is the fitted concentration of half-maximal effect; nearly all actives have a fitted effect of over 55% in size
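Readout: luminescence from CellTiter-Glo after 30 min in the dark at RT. Cells: DT40 Tdp1-/- with stable hTDP1, 400/well. Exposure: compounds alone, ≥48 hr, 37 °C.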
ALOX12 inh: inhibitors of human 12S-lipoxygenase ALOX12; actives 1.1% (n = 580,000); purified 12hLO, xylenol orange hydroperoxide absorbance; P18054; Potency, µM (highest dose often 108 µM), inactives show at the top dose activity change, negative = inhibition, actives largely listed as inhibitors; note: potency is the fitted concentration of half-maximal effect
Target sequence (P18054 whole entry, looked up): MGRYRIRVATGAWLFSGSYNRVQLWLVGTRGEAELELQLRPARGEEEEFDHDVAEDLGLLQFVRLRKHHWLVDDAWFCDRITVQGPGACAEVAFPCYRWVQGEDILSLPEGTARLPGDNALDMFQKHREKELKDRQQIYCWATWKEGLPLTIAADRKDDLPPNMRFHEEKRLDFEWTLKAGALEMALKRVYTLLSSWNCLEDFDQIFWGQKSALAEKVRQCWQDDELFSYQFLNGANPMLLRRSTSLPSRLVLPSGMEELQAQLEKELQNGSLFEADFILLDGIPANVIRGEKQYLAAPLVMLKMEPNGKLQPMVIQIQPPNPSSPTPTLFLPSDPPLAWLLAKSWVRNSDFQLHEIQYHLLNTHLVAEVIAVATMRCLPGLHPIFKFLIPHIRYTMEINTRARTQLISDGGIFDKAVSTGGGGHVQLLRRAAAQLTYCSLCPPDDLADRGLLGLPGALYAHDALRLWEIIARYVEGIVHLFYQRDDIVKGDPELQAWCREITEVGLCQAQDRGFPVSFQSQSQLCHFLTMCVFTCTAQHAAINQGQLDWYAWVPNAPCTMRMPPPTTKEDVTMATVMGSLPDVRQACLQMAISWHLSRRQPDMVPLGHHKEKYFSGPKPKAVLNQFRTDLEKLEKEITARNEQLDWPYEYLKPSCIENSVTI
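Purified human 12hLO (150 nM final) in 25 mM Hepes, 0.01% Triton X-100, pH 7.0 was preincubated 15 min at room temperature with compound. Then 40 uM arachidonic acid was added, 30 min. Hydroperoxide was read by Fe-XO absorbance ratio 573/405 nm.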
TDP1 cell CPT: growth inhibition of DT40 Tdp1-/-;hTDP1 cells with camptothecin (screen for TDP1 inhibitors) | chicken DT40 Tdp1-/-;hTDP1 cells + 20 nM CPT, ATP luminescence, 48 h | Potency, µM (highest dose often 46.2 µM), inactives show at the highest dose activity change, negative = growth inhibition, actives largely listed as inhibitors | actives 12% (n = 420,000); note: potency is the fitted concentration of half-maximal effect; nearly all actives have a fitted effect of over 55% in size
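Cell growth measured by CellTiter-Glo luminescence after a minimum 48 h, 37 C compound exposure with 20 nM CPT in Tdp1-knockout DT40 cells stably expressing hTDP1, seeded 400/well; qHTS titration format.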
The depositor's hits bear a star; ? = inconclusive; / = no result given; [ ] = another dose, or the depositor's remark. The entries come from a sample that favours hits as a whole. Unless noted, calls come from the whole dose curve; as a rule, active = well fitted curve in the direction sought with a large enough effect; inconclusive = small, poorly fitted or top-dose-only effect, or another doubt; inactive = no such curve, though single readings can be large; an effect the other way counts as inactive or inconclusive. Unless noted, % is set by controls: 0 for no effect and ±100 for the full control effect.

SMILES | HT1080 IDH1KD tx | HT1080NT lethal | IL1B secr inh | DT40 TDP1 no CPT | ALOX12 inh | TDP1 cell CPT
NS(=O)(=O)c1ccc(N2N=C(c3ccccc3)CC2c2ccc(F)cc2)cc1 (stereo not drawn) | -20% | -4% | -61* | ? | -22% | ?
CC(C)CCn1cnc2c(oc3nc4c(cc32)CCCC4)c1=O | 0% | 3% | ? | 21µM* | -11% | ?
CCC(=O)NC(=S)NNC(=O)c1ccc(NC(=O)c2ccccc2)cc1 | -5% | 1% | -10 | 7.3µM* | -3% | 5.8µM*
CCCc1nc2ccccc2c(C(=O)OCC(=O)N2CCc3ccccc32)c1CC | -16% | 1% | 13 | 12µM* | -18% | 18µM*
Clc1ccc(-c2nnc3ccc(SCc4ccco4)nn23)cc1 | / | / | / | / | -67% | /
COc1ccc(N2Cc3c(ncnc3N3CCN(C(C)=O)CC3)N(C)CC2=O)cc1 | / | / | / | / | 17% | /
Cc1ccc(N(C(=O)CNC(=O)c2ccco2)C(C(=O)NCC2CCCO2)c2ccccc2)cc1C (stereo not drawn) | -2% | 2% | -18 | 21µM* | 1% | -29%
Cc1ccccc1NC(=O)N1CCC(N2CCCC(C(=O)N3CCCC3)C2)CC1 (stereo not drawn) | / | / | / | / | 23% | /
CCC1CN(C(=O)C2CCN(S(=O)(=O)c3c(C)noc3/C=C/c3ccc(C)cc3)CC2)c2cc(C)ccc2O1 (stereo not drawn) | / | / | / | 1% | -29% | -28%
COCCN(Cc1nc2ccccc2c(=O)[nH]1)C(=O)c1cccc(S(=O)(=O)N2CCCC2)c1 | -4% | 6% | 31 | -4% | 5% | ?
CCc1ccc2oc(-c3ccc(CN)cc3)nc2c1 | / | / | / | / | -28% | /
CCOc1ccc(CCNC(=O)CN2C(=O)COc3ccc(S(=O)(=O)N(CC)CC)cc32)cc1 | / | / | / | ? | 0% | 23µM*
CCN(C(=O)Cn1ccn2nc3c(c2c1=O)CCCC3)c1ccccc1 | / | / | / | / | 11% | /
O=C(Cc1ccsc1)NC1CCCN(c2cc(-c3ccc(F)cc3)[nH]n2)C1 (stereo not drawn) | / | / | / | / | 22% | /
COc1ccccc1NC(=O)Nc1nc(C(N)Cc2ccc(C(F)(F)F)cc2)cs1 (stereo not drawn) | / | / | 0 | 15µM* | ? | 13µM*
FC(F)(F)c1ccc(Cl)c(N/N=C/c2cccc(OCc3ccccc3)c2)c1 | / | / | / | / | 7.1µM* | /
COc1ccc(OC)c(CCNC(=O)Cn2ccc3cc(S(=O)(=O)N4CCCCC4)ccc32)c1 | / | / | / | 7.3µM* | -2% | ?
O=C(NC1CCCC1)N1CCCCC1c1nc(-c2cnccn2)n[nH]1 (stereo not drawn) | / | / | / | / | 13% | /
COc1cc(CNc2ccc3[nH]c(=O)[nH]c3c2)cc(Cl)c1OCc1ccc(F)cc1 | / | / | / | 15µM* | -26% | 18µM*
O=C(NCc1ccco1)c1ccc2c(c1)N(Cc1ccc(Cl)cc1)C(=O)c1ccccc1S2(=O)=O | / | / | / | 18µM* | 0% | ?
O=c1[nH]c2ccc(Br)cc2c(-c2ccccc2)c1CN1CCCCC1 | / | / | / | / | 22µM* | /
O=C(N/N=C/c1cc(Br)cc([N+](=O)[O-])c1O)c1ccc(NC(=O)c2ccc(F)cc2)cc1 | -25% | -1% | 69 | 15µM* | ? | 23µM*
CCOc1ccccc1NC(=O)c1ccccc1-c1nc(-c2ccccc2OC)no1 | -15% | -13% | -4 | 9.2µM* | 24% | 16µM*
Cc1cccc(NC(=O)C2CC(=O)N(c3n[nH]c4cccc(F)c34)C2)c1 (stereo not drawn) | / | / | / | / | -3% | /
COc1ccc(NCc2ccccc2[N+](=O)[O-])cc1OC | 1% | -5% | -1 | 16µM* | -27% | 16µM*
SMILES | HT1080 IDH1KD tx | HT1080NT lethal | IL1B secr inh | DT40 TDP1 no CPT | ALOX12 inh | TDP1 cell CPT
CCc1ccccc1N1CC(c2nc3ccccc3n2CC(C)C)CC1=O (stereo not drawn) | / | / | / | 21µM* | -8% | 15µM*
CC(=O)N1c2ccccc2N=C(c2ccc(C(F)(F)F)cc2)C1C(=O)NC(C)C (stereo not drawn) | -14% | -8% | 42 | 23µM* | 1% | 21µM*
CC(=O)Nc1ccc(NC(=O)CCNc2c(-c3ccc(F)cc3)nc3cnccn23)cc1 | / | / | / | / | -11% | /
CC(=O)c1ccc(N2CCN(c3ccc(C(N)=O)cc3[N+](=O)[O-])CC2)cc1 | 0% | -1% | 5 | ? | -1% | ?
Cn1cnc([N+](=O)[O-])c1Sc1nnc(-c2ccccc2)c(-c2ccccc2)n1 | / | / | / | / | -17% | /
CCCn1c(=O)c2ccccc2n2c(=S)[nH]nc12 | 4% | 3% | 15 | 14% | -26% | -18%
O=c1c2ccccc2nc(/C=C/c2cc(Br)ccc2O)n1CCCO | ? | ? | -101* | 16µM* | ? | ?
COc1ccc(CCNc2nc(-c3cc(OC)c(OC)c(OC)c3)cs2)cc1OC | / | / | / | / | 7.9µM* | /
O=C(CCc1nnc2n(Cc3ccccc3)c(=O)c3ccccc3n12)NCCCN1CCCCC1 | 1% | 3% | -14 | 3% | -3% | -15%
COc1ccccc1C(=O)N1CCC(Oc2ccc(C(N)=O)cn2)CC1 | / | / | / | / | -8% | /
Cc1nc2cccnc2n1CC1CCCN(C(=O)Nc2cccc(C(F)(F)F)c2)C1 (stereo not drawn) | / | / | / | / | 51% | /
COc1ccc(Br)cc1CN(C)C(C)C(=O)Nc1cc([N+](=O)[O-])ccc1OC (stereo not drawn) | -2% | -5% | 33 | 23µM* | -2% | ?
COc1ccc2nc(Nc3nc(C)c(Cc4ccc(Cl)cc4)c(=O)[nH]3)nc(C)c2c1 | / | / | / | / | 15% | /
COc1ccc(-c2noc(CCCC(=O)NC3CCCCC3)n2)cc1 | ? | -26% | -29 | 23µM* | -16% | 21µM*
Cn1nc(-c2nncn2CC2CC2)c2c1CCN(C(=O)c1ccncc1)C2 | / | / | / | / | 37% | /
COc1ccc2cc(C(C)C(=O)N3CCC(C)CC3)ccc2c1 (stereo not drawn) | ? | 15µM* | ? | ? | -9% | 16µM*
C=CCSc1nc2c(c(=O)n(C)c(=O)n2C)n1Cc1ccc(Cl)cc1 | / | / | / | / | 4% | /
